These results are taken from PubChem BioAssay (NCATS).

Inconclusive results are not listed. Activity calls are given as the source filed them. The call rests on the fitted dose curve; in most records, active means well fitted activation curve with a large enough effect; inconclusive means small, poorly fitted or top-dose-only effect; inactive means no such curve, though single readings can be large or run the other way.

Cellular tumor antigen p53 (Homo sapiens), sequence (P04637 whole entry, looked up): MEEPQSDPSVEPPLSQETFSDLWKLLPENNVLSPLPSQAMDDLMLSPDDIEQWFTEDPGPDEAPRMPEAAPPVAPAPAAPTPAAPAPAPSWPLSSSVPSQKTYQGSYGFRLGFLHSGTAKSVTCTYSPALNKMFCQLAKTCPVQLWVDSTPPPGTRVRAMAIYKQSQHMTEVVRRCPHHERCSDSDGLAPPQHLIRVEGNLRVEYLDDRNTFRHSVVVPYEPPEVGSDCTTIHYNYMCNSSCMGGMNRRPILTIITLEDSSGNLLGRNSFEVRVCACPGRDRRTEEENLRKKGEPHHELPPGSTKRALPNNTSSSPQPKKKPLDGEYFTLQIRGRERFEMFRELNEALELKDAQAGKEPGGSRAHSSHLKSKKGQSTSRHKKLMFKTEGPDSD

This experiment addresses Cellular tumor antigen p53 (Homo sapiens) (UniProt P04637). The experiment can be described thus: Primary qHTS for small molecule compounds that upregulate eGFP-tagged delta133p53alpha (in N-terminal) cells. (AID 2060322).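 Further: series mostly up to about 56 µM; 0% = DMSO vehicle and 100% = reference activator; nearly all actives have a fitted effect of over 75% in size.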 The note with it: NCI-H358 eGFP-delta133p53alpha fluorescence, 24 h; activation: hits give high values. Summed up: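 NCI-H358 cells pre-induced 24 h with 10 ng/ml doxycycline to express N-terminal eGFP-delta133p53alpha, then dosed 24 h at 37C without doxycycline; fixed, Hoechst-stained, GFP intensity by laser scanning cytometry, normalized to DMSO (0%) and 57.5 uM 5-azacytidine (100%).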
(In general: qHTS replaces the single test concentration by a dilution series.)
With `COC(=O)c1ccccc1O[C@@H]1O[C@H](CO)[C@@H](O)[C@H](O)[C@H]1O[C@@H]1O[C@@H](C)[C@H](O)[C@@H](O)[C@H]1O`, the activation is -10.7% (inactive).
The value for `CC1=CC(=O)C[C@H]2[C@@H]1CC[C@@H](C)[C@]21CO[C@H](c2ccoc2)C1=O` was -3.82% (inactive); that for `O=C(CCCCc1ccc2ccccc2c1)C(F)(F)F` was 4.33% (inactive); that for `C[C@@]1(O)[C@H](O)[C@@H](CO)O[C@H]1n1ccc(N)nc1=O` was 0.333% (inactive).
The result for `CC(=O)O[C@@H]1C[C@]2(C)[C@@]3(CCC4[C@@]5(C)CC[C@H](O[C@@H]6O[C@H](C(=O)O)[C@@H](O)[C@H](OC7OC(CO)C(O)C(O)[C@H]7O[C@@H]7O[C@@H](C)[C@H](O)[C@@H](O)[C@H]7O[C@@H]7OC[C@](O)(CO)[C@H]7O)[C@H]6OC6OC(CO)C(O)C(O)C6O)C(C)(C)C5CC[C@]42C)OC[C@@]12CCC(C)(C)CC23` (stereo partly specified) reads -16% (inactive).
Regarding `C/C=C1\[C@H](O[C@@H]2O[C@H](CO)[C@@H](O)[C@H](O)[C@H]2O)OC=C(C(=O)O)[C@H]1CC(=O)OCCc1ccc(O)cc1`, the activation is 0.763% (inactive).
As for `C=C[C@@]1(C)CCC2=C([C@H]1OC(C)=O)[C@H](OC(C)=O)CC1[C@](C)(C(=O)OC)CC[C@H](OC(C)=O)[C@]21C` (stereo partly specified), the activation is 15.2% (inactive).
Consider `COc1cc(Cc2cnc(N)nc2N)c(C(C)C)cc1OC`, for which the activation was -15.2% (inactive).
Consider `CCOC(=O)C(CCc1ccccc1)NC(C)C(=O)N1Cc2ccccc2CC1C(=O)O` (stereo unspecified), for which the activation is -13.4% (inactive).
The result for `CCC(C)/C=C(C)/C=C/C1=CC2=C(Cl)C(=O)C(C)(OC(C)=O)C(=O)C2=CN1CCCC(=O)O` (stereo unspecified) reads 0.763% (inactive); that for `C/C=C/C=C/[C@@H]1O[C@](O)([C@H](CC)C(=O)NC/C=C/C=C(\C)[C@@H](OC)[C@@H](C)[C@@H]2O[C@H](/C=C/C=C/C=C(\C)C(=O)c3c(O)ccn(C)c3=O)[C@H](O)[C@@H]2O)[C@H](O)[C@H](O)C1(C)C`, 4.58% (inactive).
The value for `Cn1c(=O)c(F)c(Nc2ccc(I)cc2F)c2c(=O)n(CC(O)CO)cnc21` (stereo unspecified) was 14.3% (inactive).
The value for `CC(C)=CC1C[C@](C)(O)[C@@H]2[C@H]3CCC4[C@@]5(C)CC[C@H](O[C@@H]6OC[C@H](O)[C@H](O[C@@H]7O[C@H](CO[C@@H]8O[C@H](CO)[C@@H](O)[C@H](O)[C@H]8O)[C@@H](O)[C@H](O)[C@H]7O)[C@H]6O[C@@H]6O[C@@H](C)[C@H](O)[C@@H](O)[C@H]6O)C(C)(C)[C@@H]5CC[C@@]4(C)[C@@]34CO[C@@]2(C4)O1` (stereo partly specified) was -4.46% (inactive); that for `COC(=O)C1=C[C@@H](O)[C@@H](O)[C@H](O[C@@H]2O[C@H](COC(=O)/C=C/c3ccccc3)[C@@H](O)[C@H](O)[C@H]2O)C1` was -3.05% (inactive); that for `CC(C)(C)NCCCNC(=O)c1cccc(Br)c1` was -8.59% (inactive).
Take `COc1ccc(-n2c(=O)[nH]c3cc(C(=O)NCc4ccc(Cl)cc4)sc3c2=O)nc1OC`: the activation was -16.1% (inactive).
